Results: ChEMBL document CHEMBL1157539, “Thousands of chemical starting points for antimalarial lead identification” (Nature, 2010)

Experiments:
Format in all cases: functional
Plasmodium falciparum [1] = assay: GSK_TCMDC: Inhibition of Plasmodium falciparum 3D7 in whole red blood cells, using parasite LDH activity as an index of growth. Test compounds present at 2uM
Plasmodium falciparum [2] = assay: GSK_TCMDC: Inhibition of Plasmodium falciparum Dd2 in whole red blood cells, using parasite LDH activity as an index of growth. Test compounds present at 2uM
HepG2 = assay: GSK_TCMDC: Percent inhibition of human HepG2 cell line. Test compounds present at 10uM.

Row | Compound | Inhibition (Plasmodium falciparum [1]) | Inhibition (Plasmodium falciparum [2]) | Inhibition (HepG2)
1 | Cc1cccc2nc(-c3ccc(-c4ccc(CN5CCN(CC6CCCN(C)C6)CC5)cc4)s3)[nH]c12.O=C(O)C(F)(F)F (centres undefined) | 100% | 99% | 63%
2 | N#Cc1ccc(N2CCN(Cc3ccc(-c4ccc(-c5nc6ccccc6[nH]5)s4)cc3)CC2)nc1.O=C(O)C(F)(F)F | 99% | 63% | 17%
3 | CC1CC(C)CN(S(=O)(=O)c2cc(C(=O)Nc3cccc([N+](=O)[O-])c3)ccc2Br)C1 (centres undefined) | 100% | 68% | 1%
4 | CCCCNc1cc(NCCCC)c2c(n1)[nH]c1ccccc12 | 100% | 94% | 13%
5 | CCCc1cc(Cc2cnc(N)nc2N)cc(CCC)c1OCCCCC(=O)OC | 94% | 0% | 0%
6 | Nc1ncc(Cc2ccc3c(ccc4ccccc43)c2)c(N)n1 | 97% | 3% | 9%
7 | Cc1cccc2nc(-c3cccc(-c4ccc(NC(=O)COC(C)C)cc4)c3)[nH]c12 | 82% | 11% | 0%
8 | COC(=O)c1ccc(C(=O)NCCCCN2CCC(c3ccc4c(c3OC)CCCC4)CC2)cc1-c1ccc(C(F)(F)F)cc1 | 93% | 19% | 24%
9 | Cc1ccc2c(Cc3cnc(N)nc3N)cc(C)c(N)c2n1.Cl | 91% | 92% | 0%
10 | COc1ccc2nccc([C@@H](O)CN3CCC(NC(=O)/C(=C/c4ccccc4)c4ccc(-c5ccccc5)cc4)CC3)c2c1 | 94% | 38% | 4%
11 | CO/C(=C\C=C\c1cc2cc(Cl)c(Cl)cc2[nH]1)C(=O)NC1CCN(CCOc2ccccc2)CC1 | 100% | 94% | 35%
12 | Cc1nc2ccc3ccc(CNc4ccc5c(c4)CN([C@@H](CCC(=O)O)C(=O)O)C5=O)cc3c2c(=O)[nH]1 [OSI-7904] | 94% | 95% | 41%
13 | O=C(Nc1cccc(-c2csc(-c3ccccc3)n2)c1)c1cccs1 | 89% | 71% | 0%
14 | COCCOc1nc(N)nc2ncc(Cc3cc(OC)ccc3OC)c(C)c12 | 96% | 0% | 61%
15 | Cc1c(Cl)cccc1S(=O)(=O)N1CCCCC(c2ccc(C(F)(F)F)cc2)=N1 | 86% | 91% | 15%
16 | Cc1cccc2nc(-c3cccc(-c4ccc(NC(=O)NCc5ccccc5)cc4)c3)[nH]c12 | 100% | 47% | 35%
17 | CCCC(=O)Nc1ccc(OCCCCN(Cc2ccccc2C(F)(F)F)c2ccc(C(F)(F)F)c(C#N)c2)cc1 | 94% | 94% | 6%
18 | CN1CCCC(CN2CCN(Cc3cccc(-c4cccc(-c5nc6ccccc6[nH]5)c4)c3)CC2)C1.O=C(O)C(F)(F)F (centres undefined) | 100% | 99% | 45%
19 | CN(C)Cc1ccc(-c2ccc3ccnc(N)c3c2)cc1 | 100% | 100% | 20%
20 | CCOc1cc(C(=O)NC2CCN(Cc3ccccc3)CC2)ccc1-c1nc2cc(Cl)c(Cl)cc2[nH]1 | 100% | 99% | 24%
21 | CN(C)CCNCc1nc(-c2ccc3c(Nc4ccc(Oc5ccccc5)cc4)ccnc3c2)cs1 | 100% | 100% | 8%
22 | O=C(Nc1ccccc1)c1c[nH]cn1 | 92% | 0% | 0%
23 | O=C(N1CCN(c2ccc(C(F)(F)F)cc2[N+](=O)[O-])CC1)C(Cl)(Cl)Cl | 100% | 99% | 29%
24 | COc1cc2nc(NCc3cccc(CNC(=O)c4ccc(-c5ccc(C(C)=O)cc5)cc4)c3)nc(N)c2cc1OC.O=C(O)C(F)(F)F | 100% | 72% | 32%

Row | Compound | Inhibition (Plasmodium falciparum [1]) | Inhibition (Plasmodium falciparum [2]) | Inhibition (HepG2)
25 | CCOC(=O)N1CCN(C(=O)Nc2ccc(Cl)cc2)CC1 | 92% | 0% | 4%
26 | COc1ccc(Nc2nc(N/N=C/c3ccc(O)cc3)nc(Nc3ccc([N+](=O)[O-])cc3)n2)cc1 | 93% | 16% | 0%
27 | O=CO.c1ccc(-c2ccc(CNCCCNc3nc4ccccc4[nH]3)cc2)cc1 | 95% | 0% | 20%
28 | O=C(Nc1ccc2c(c1)CCC2)N[C@H]1CCN(CCCCCNC(=O)C2CC2c2ccc(Cl)c(Cl)c2)C1 (some centres undefined) | 86% | 0% | 37%
29 | Br.Cc1ccccc1OCCCON1C(=N)N=C(N)NC1(C)C | 95% | 97% | 66%
30 | Cn1cnc(CCNC(=O)c2cccc(-c3cccc(-c4nc5cc(C(F)(F)F)ccc5[nH]4)c3)c2)c1 | 100% | 45% | 37%
31 | COc1ccc(CCNCCCCCCNCCc2cccc([N+](=O)[O-])c2)cc1OC.Cl | 93% | 0% | 13%
32 | CC(=O)Nc1ccc(C(=O)Nc2cccc(-c3ccc(-c4nc5ccccc5[nH]4)cc3)c2)cn1 | 100% | 93% | 12%
33 | O=C(CNCC1CCCCC1)Nc1cc(C(F)(F)F)ccc1Cl | 86% | 67% | 1%
34 | CCCCCCN1CCCN(Cc2ccc(C(=O)Nc3ccc(C)c(F)c3)cc2)CC1.O=C(O)C(F)(F)F | 92% | 58% | 47%
35 | CO/C(=C\C=C\c1cc2cc(Cl)c(Cl)cc2[nH]1)C(=O)NCCCN1CCN(c2cccc(OC)c2)CC1 | 100% | 93% | 61%
36 | N#Cc1cccc(NC(=O)C2=C(CCc3ccc4c(c3)OCO4)NC(=O)NC2c2cccc(C#N)c2)c1 (centres undefined) | 96% | 47% | 3%
37 | CCc1cc(-c2onc(C(F)(F)F)c2-c2ccccc2)c(O)cc1OC | 98% | 73% | 16%
38 | N=C(N)NN=CC(=O)Nc1cc([N+](=O)[O-])cc([N+](=O)[O-])c1.O=S(=O)(O)O | 100% | 0% | 0%
39 | Cc1cccc2nc(-c3ccc(-c4ccc(CNC(C)C)cc4)cc3)[nH]c12.O=C(O)C(F)(F)F | 99% | 62% | 12%
40 | Cn1ccc(C(=O)Nc2ccc3c(c2)CN(Cc2ccc(N4CCCC4)o2)CCC3)n1.O=CO | 80% | 72% | 19%
41 | O=C(Cc1c[nH]cn1)Nc1cccc(-c2cccc(-c3nc4cc(C(F)(F)F)ccc4[nH]3)c2)c1 | 100% | 100% | 35%
42 | Cc1oc(-c2ccc(Cl)cc2)cc1C(=O)NCCC1CCN(CCCCCNC(=O)/C=C/c2ccc(Cl)c(Cl)c2)CC1 | 100% | 88% | 100%
43 | CCNc1cc(C(=O)N[C@@H](Cc2ccccc2)[C@H](O)CNCc2cc(OC)cc(OC)c2)cc(N2CCCS2(=O)=O)c1.Cl | 99% | 86% | 0%
44 | CN(C)Cc1ccc(-c2cccc(NC(=O)c3cccc(Cl)c3)c2)cc1.O=C(O)C(F)(F)F | 96% | 12% | 18%
45 | Cc1cccc2nc(-c3ccc(-c4cccc(CNCC5CCCO5)c4)cc3)[nH]c12.O=C(O)C(F)(F)F (centres undefined) | 100% | 50% | 18%
46 | Cc1sc2ncnc(Sc3nnc(N)s3)c2c1C | 100% | 100% | 9%
47 | CN1CCCC1CCOc1ccc2c(c1)N(C(=O)Nc1cc(Br)cc(C(F)(F)F)c1)CC2.O=C(O)C(F)(F)F (centres undefined) | 100% | 97% | 13%
48 | COc1cc(C)nc2ccc(NC(=O)Nc3cccc4ccccc34)cc12 | 91% | 48% | 27%
